These results are taken from ChEMBL document CHEMBL5308504, “Tm Shift (DSF) assay results for EUbOPEN Chemogenomics Library” (2023).

SMILES strings stand for the structures.

The assay addresses T1, Aurora kinase A (Homo sapiens) (UniProt O14965).
T1 sequence (whole entry): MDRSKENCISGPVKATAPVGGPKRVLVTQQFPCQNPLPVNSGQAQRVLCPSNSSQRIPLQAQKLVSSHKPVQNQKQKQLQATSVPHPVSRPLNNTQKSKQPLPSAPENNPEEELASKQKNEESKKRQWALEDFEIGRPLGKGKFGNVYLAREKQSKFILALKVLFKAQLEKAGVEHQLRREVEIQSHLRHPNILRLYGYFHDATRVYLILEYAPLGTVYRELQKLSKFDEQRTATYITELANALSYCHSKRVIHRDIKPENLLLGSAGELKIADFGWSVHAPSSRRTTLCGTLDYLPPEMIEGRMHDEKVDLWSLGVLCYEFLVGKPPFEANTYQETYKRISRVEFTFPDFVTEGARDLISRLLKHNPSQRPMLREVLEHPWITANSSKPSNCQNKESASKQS
Particulars: Compound concentration 20.0 uM, Protein concentration 2.0 uM, Result type QC Liability.
Consider `CC1CCN(c2ccnc(NCc3cn(C)cn3)n2)CC1`, for which the ΔTm was -0.52 °C. Regarding `NCCCc1c(C(=O)O)[nH]c2ccc(C(=O)Nc3ccccc3)cc12`, the ΔTm is -1.5 °C. In the case of `COCCOCn1c(S(C)(=O)=O)nc2c1c(=O)n(C)c(=O)n2C` it was 0.11 °C; in that of `CN1C(=O)Cc2ccc(-c3ccc(C[C@@H](C#N)NC(=O)[C@@H]4N[C@H]5CC[C@@H]4C5)c(F)c3)cc21`, -0.07 °C. With `C=C1/C(=C\C=C2/CCC[C@]3(C)[C@@H]([C@H](C)CCCC(C)(C)O)CC[C@@H]23)C[C@@H](O)C[C@@H]1O`, the ΔTm is -10 °C.

For the molecule `CN1Cc2nccc(-c3cn(C)nc3-c3ccc(F)cc3)c2C1=O`, the ΔTm was -0.11 °C.

Consider `CC(C)[C@H](CO)Nc1nc(Nc2ccc(C(=O)O)c(Cl)c2)c2ncn(C(C)C)c2n1`, for which the ΔTm is 7.69 °C. As to `COc1cc2c(cc1CC=C(C)C)C(=O)C[C@@H](c1ccc(O)cc1)O2`, the ΔTm was -1.38 °C. Take `c1ccc2c(-c3coc4cc(-c5ccc(N6CCNCC6)cc5)cnc34)ccnc2c1`: the ΔTm is -0.46 °C. Take `CCn1ccc(Nc2ncc3c(n2)-c2c(nn(C)c2-c2ccc(-c4cnn(C)c4)cc2Cl)CC3)n1`: the ΔTm came to 6.95 °C.

Turning to `O=C(O)c1ccnc(N2CC(O)(c3ccc(OCc4c(-c5c(Cl)cccc5Cl)noc4C4CC4)cc3Cl)C2)c1`, the ΔTm was -1.95 °C.

Regarding `COc1cc(C(=O)NCCOCCOCCOCC(=O)N[C@H](C(=O)N2C[C@@H](O)C[C@H]2C(=O)NCc2ccc(-c3scnc3C)cc2)C(C)(C)C)ccc1Nc1ncc(C(F)(F)F)c(Oc2cccc3c2C(=O)CC3)n1`, the ΔTm came to 0.94 °C. For the molecule `CC(C)(O)CNC(=O)N1C(=O)N(c2cccc(C(F)(F)F)c2)C2=C(C(=O)CC2)[C@@H]1c1ccc(C#N)cc1`, the shift in melting temperature (ΔTm) was -0.16 °C. `COc1cc(Oc2nc(-c3ccc(NC(=O)C4CCOC4)cc3)nn3c(C)nc(C)c23)cc(OC)c1OC` (stereo not given): the ΔTm came to 0.1 °C.

For `COc1cc(-c2cc3ncccc3c(O[C@@H](C)[C@H]3CNC(=O)C3)n2)cc(OC)c1OC`, the ΔTm stood at 2.08 °C.

Take `O=C(Nc1ccc(Cl)c(-c2ccccn2)c1)c1cccc(COc2ccc(Br)cc2CNCCO)c1`: the ΔTm is -0.51 °C. In the case of `CN[C@@H](C)C(=O)N[C@H]1CN(C(=O)CC(C)C)CC[C@H]2CC[C@@H](C(=O)NC(c3ccccc3)c3ccccc3)N2C1=O`, the ΔTm was determined as 0.17 °C. In the case of `CC(C)(C)NC(=O)c1cncn1C1CCN(c2ccc(-c3nnc(C(F)(F)F)o3)cn2)CC1`, the shift in melting temperature (ΔTm) stood at 0.23 °C. With `CN(C)C(=O)Cn1cc(-c2nc(C3(c4ccc(-c5cnc(N)nc5)cc4)CC3)no2)cn1`, the ΔTm was found to be 1.51 °C.

`C[S+]([O-])c1ccc(-c2nc(-c3cccc(I)c3)c(-c3ccncc3)[nH]2)cc1` (stereo not given): the ΔTm is -1.53 °C.

For the molecule `CCc1ccccc1C(=O)Nc1n[nH]c2c(C)c(F)c(C3C(C#N)=C(C)N(C)C(C)=C3C#N)cc12`, the ΔTm was found to be 5.56 °C. In the case of `CC1CCN(C(=O)[C@@H](CCn2cccc2C#N)NS(=O)(=O)c2cccc3[nH]ccc23)CC1` it was 0.05 °C.

On to `N[C@@H]1CCCC[C@H]1Oc1ccc2ncc(-c3cc4ccccc4o3)n2n1`, for which the thermal shift (ΔTm) amounted to 1.07 °C. As for `CC(=O)N1CCC(c2ccc(C(=O)NC(=N)N)cc2C(F)(F)F)CC1`, the ΔTm was 0.44 °C. Turning to `Cc1sc(C(=O)c2cncnc2N[C@@H]2C[C@H](COS(N)(=O)=O)[C@@H](O)C2)cc1[C@@H]1NCCc2ccc(Cl)cc21`, the ΔTm is -0.27 °C.

A word on the ΔTm: it is the shift of the melting midpoint relative to a reference.
